{
  "source": "PubChem BioAssay (Tox21)",
  "note": "Records with an inconclusive call do not appear. Unmarked numbers belong to inactive results. The source made the active and inactive calls. Unless noted, the call rests on the fitted dose curve; in most records, active means well fitted cell-killing curve with a large enough effect in the repeat runs; inconclusive means weak or mixed curves, or effect the other way; inactive means no such curve, though single readings can be large or run the other way. On the % scale 0 is the no-effect control and ±100 the full control effect; potency means the concentration at half of the fitted maximal effect.",
  "data": [
    {"target": "Bile acid receptor (Homo sapiens) (UniProt Q96RI1)", "sequence (Q96RI1 whole entry, looked up)": "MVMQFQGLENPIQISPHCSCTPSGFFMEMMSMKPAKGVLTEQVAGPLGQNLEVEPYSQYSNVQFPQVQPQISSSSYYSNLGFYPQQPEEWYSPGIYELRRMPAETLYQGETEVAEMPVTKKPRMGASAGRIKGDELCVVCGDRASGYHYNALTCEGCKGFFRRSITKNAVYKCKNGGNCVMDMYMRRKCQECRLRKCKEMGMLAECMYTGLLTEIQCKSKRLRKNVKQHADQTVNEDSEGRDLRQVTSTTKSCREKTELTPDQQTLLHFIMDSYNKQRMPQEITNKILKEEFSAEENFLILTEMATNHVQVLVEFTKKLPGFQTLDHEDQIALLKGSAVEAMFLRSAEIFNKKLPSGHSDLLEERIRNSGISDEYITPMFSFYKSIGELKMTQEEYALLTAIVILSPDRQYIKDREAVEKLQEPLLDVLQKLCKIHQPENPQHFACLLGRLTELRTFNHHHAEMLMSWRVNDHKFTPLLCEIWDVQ", "test": "qHTS assay to identify small molecule antagonists of the farnesoid-X-receptor (FXR) signaling pathway (AID 743217; active means well fitted inhibition curve with a large enough effect in the signal ratio in the repeat runs, not every such curve was filed as active; the % refers to the signal ratio)", "conditions": "HEK293T FXR-UAS-bla, beta-lactamase ratio, CDCA-stimulated, 16 h; series mostly up to 62.6 µM; activity change, negative = inhibition: at the top concentration", "outline": "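Antagonist mode against 50 uM (final) chenodeoxycholic acid stimulation in FXR-bla HEK 293T cells, 16 h at 37 °C. Inhibition detected as reduced beta-lactamase activity via LiveBLAzer B/G FRET fluorescence after 2 h at room temperature.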", "values": [
      {"smiles": "O=[N+]([O-])c1ccc2c3c(cccc13)CC2", "activity change, negative = inhibition": "1.98%"},
      {"smiles": "CC(CC(C#N)(c1ccccc1)c1ccccc1)N(C)C", "note": "(stereo not drawn)", "activity change, negative = inhibition": "-13.4% [at 81.1 µM]"},
      {"smiles": "OCCBr", "activity change, negative = inhibition": "2.28%"},
      {"smiles": "CCCCOC(=O)c1ccccc1C(=O)O", "activity change, negative = inhibition": "1.03%"},
      {"smiles": "CC(=O)Nc1cc([As](=O)(O)O)ccc1O", "activity change, negative = inhibition": "-3.7%"},
      {"smiles": "CC(COc1ccc(Oc2ccccc2)cc1)Oc1ccccn1", "note": "(stereo not drawn)", "activity change, negative = inhibition": "-4.47%"},
      {"smiles": "CNC(=O)Oc1ccc(N(C)C)c(C)c1", "activity change, negative = inhibition": "0.707%"},
      {"smiles": "O=[N+]([O-])c1cccc(O)c1", "activity change, negative = inhibition": "2.85% [at 81.1 µM]"},
      {"smiles": "CNC(=O)Oc1c(C(C)(C)C)cc(C)cc1C(C)(C)C", "activity change, negative = inhibition": "-5.85%"},
      {"smiles": "COCC(=O)N(c1c(C)cccc1C)N1CCOC1=O", "activity change, negative = inhibition": "-0.572%"},
      {"smiles": "CCOC(=O)CP(=O)(OCC)OCC", "activity change, negative = inhibition": "-4.22%"},
      {"smiles": "O=C(Nc1ccccc1)N(Cc1ccc(Cl)cc1)C1CCCC1", "Potency": "54.9 µM (active)"},
      {"smiles": "C[C@@H]1CN(C2CCC(C#N)(c3ccc(F)cc3)CC2)CC[C@]1(C(=O)O)c1ccccc1", "note": "(stereo partly drawn)", "activity change, negative = inhibition": "7.86%"},
      {"smiles": "CN1CCN(C(=O)O[C@H]2c3nccnc3C(=O)N2c2ccc(Cl)cn2)CC1", "activity change, negative = inhibition": "0.972%"},
      {"smiles": "CCC(C)n1c(=O)[nH]c(C)c(Br)c1=O", "note": "(stereo not drawn)", "activity change, negative = inhibition": "10.1%"}
    ]},
    {"system": "not listed separately", "test": "qHTS assay to identify small molecule agonists of the farnesoid-X-receptor (FXR) signaling pathway - cell viability counter screen (AID 743218); further: nearly all actives have a fitted effect of over 45% in size", "conditions": "FXR-bla HEK293T viability, CellTiter-Glo luminescence, 16 h; series mostly up to 62.6 µM; viability change, negative = cytotoxic: at the top concentration", "outline": "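Cytotoxicity counter-screen run in parallel, same wells: FXR-UAS-bla HEK 293T cells dosed 16 h at 37 C, viability read by CellTiter-Glo luminescence after 30 min at room temperature.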", "values": [
      {"smiles": "NC(=O)c1cc([N+](=O)[O-])cc([N+](=O)[O-])c1", "viability change, negative = cytotoxic": "14.7%"},
      {"smiles": "O=[N+]([O-])c1ccc2c3c(cccc13)CC2", "viability change, negative = cytotoxic": "14.2%"},
      {"smiles": "CCCCc1ccc(O)cc1", "viability change, negative = cytotoxic": "-2.68%"},
      {"smiles": "CC(Oc1ccc(Oc2ncc(C(F)(F)F)cc2Cl)cc1)C(=O)O", "note": "(stereo not drawn)", "Potency": "21.9 µM (active)"},
      {"smiles": "Clc1ccccc1N1CCNCC1", "viability change, negative = cytotoxic": "-1.2%"},
      {"smiles": "CC(Cl)(Cl)[N+](=O)[O-]", "viability change, negative = cytotoxic": "1.48%"},
      {"smiles": "CC(=O)Nc1cc([As](=O)(O)O)ccc1O", "viability change, negative = cytotoxic": "-10.3%"},
      {"smiles": "COP(N)(=S)Oc1ccccc1C(=O)OC(C)C", "note": "(stereo not drawn)", "viability change, negative = cytotoxic": "4.67%"},
      {"smiles": "O=[N+]([O-])c1cccc(O)c1", "viability change, negative = cytotoxic": "-3.13% [at 81.1 µM]"},
      {"smiles": "CNC(=O)Oc1c(C(C)(C)C)cc(C)cc1C(C)(C)C", "viability change, negative = cytotoxic": "2.14%"},
      {"smiles": "C[N+](C)=CCl", "viability change, negative = cytotoxic": "4.09%"},
      {"smiles": "COCC(=O)N(c1c(C)cccc1C)N1CCOC1=O", "viability change, negative = cytotoxic": "0.794%"},
      {"smiles": "Cc1ncc2n1-c1ccc(Cl)cc1C(c1ccccc1F)=NC2", "viability change, negative = cytotoxic": "9.04%"},
      {"smiles": "O=CNC(N1CCN(C(NC=O)C(Cl)(Cl)Cl)CC1)C(Cl)(Cl)Cl", "note": "(stereo not drawn)", "viability change, negative = cytotoxic": "4.07%"},
      {"smiles": "CCOC(=O)CP(=O)(OCC)OCC", "viability change, negative = cytotoxic": "-13.9%"},
      {"smiles": "C#C[C@]1(O)C=C[C@H]2[C@@H]3CCC4=CC(=O)CC[C@@H]4[C@H]3CC[C@@]21CC", "viability change, negative = cytotoxic": "3.48%"},
      {"smiles": "C[C@]12CC[C@H]3[C@@H](CC=C4C[C@@H](O)CC[C@@]43C)[C@@H]1CC[C@@H]2O", "viability change, negative = cytotoxic": "-3.37%"},
      {"smiles": "CC(C(O)c1ccccc1)N(C)C/C=C/c1ccccc1", "note": "(stereo not drawn)", "viability change, negative = cytotoxic": "-23.2%"},
      {"smiles": "O=C(Oc1ccc(Br)cc1)N1CCN2CCC1CC2", "viability change, negative = cytotoxic": "-22.7%"},
      {"smiles": "CN/C(=N\\[N+](=O)[O-])NCC1CCOC1", "note": "(stereo not drawn)", "viability change, negative = cytotoxic": "16.9%"},
      {"smiles": "CN1CCN(C(=O)O[C@H]2c3nccnc3C(=O)N2c2ccc(Cl)cn2)CC1", "viability change, negative = cytotoxic": "-0.8%"},
      {"smiles": "CCC/C(=N\\OCC)C1=C(O)CC(CC(C)SCC)CC1=O", "note": "(stereo not drawn)", "viability change, negative = cytotoxic": "0.387% [at 81.1 µM]"},
      {"smiles": "COC(=O)C1=CCCN(C)C1", "viability change, negative = cytotoxic": "-1.17%"}
    ]}
  ]
}
